Assay outcomes as filed in PubChem BioAssay.
In the library only some 3.3% were active in any assay of this set; here they are far more common.
PfG6PD inh: PfG6PD enzyme inhibitors, primary screen, biochemical, fluorescence intensity, uHTS; inhibition, % at 20 µM; PfGluPho enzyme, NADPH resazurin-diaphorase fluorescence; glucose-6-phosphate dehydrogenase-6-phosphogluconolactonase (Plasmodium falciparum 3D7); 350,000 tested, 0.78% active;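 active = inhibition reaching at least a set limit at 20 µM in the primary screen, cut at about 59% in these data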;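 note: 0% = DMSO wells with substrate and 100% = DMSO wells lacking glucose-6-phosphate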
UHRF1 binding: UHRF1 methylated DNA binding inhibitors, primary screen, counter-screen for MBD2 inhibitor project, biochemical, TR-FRET, human UHRF1, single concentration; inhibition, % at 4.4 µM; E3 ubiquitin-protein ligase UHRF1 (Homo sapiens), Q96T88; UHRF1 binding to methylated oligo; 370,000 tested, 0.75% active; in the data active = inhibition above about 21%;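 note: UHRF1 SRA domain binding a hemimethylated CpG hairpin DNA probe; 0% = median of test compound wells and 100% = reference inhibitor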
MBD2 inh: inhibitors of MBD2 binding to methylated DNA, primary screen, biochemical, TR-FRET, DNA-binding domain, human; Methyl-CpG-binding domain protein 2 (Homo sapiens), Q9UBB5; MBD2 binding to methylated oligonucleotide; inhibition, % at 4.4 µM; 370,000 tested, 0.31% active; in the data active = inhibition above about 13%
PfM18AAP inh: PfM18AAP inhibitors, malaria aminopeptidase, primary screen, biochemical, QFRET, recombinant enzyme; AID 1822, 2009; inhibition, % at 7.35 µM; M18 aspartyl aminopeptidase (Plasmodium falciparum 3D7); H-Glu-NHMec fluorogenic cleavage; 290,000 tested, 1.2% active;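 active = inhibition above the campaign mean inhibition over all tested compounds plus 3 SD, cut at about 28% in these data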;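 note: 0% = plate median of test compound wells and 100% = 2 mM ZnCl2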
PRMT1 inh: PRMT1 methyltransferase inhibitors, primary screen, biochemical, fluorescence polarization; Protein arginine N-methyltransferase 1 (Homo sapiens), Q99873; 370,000 tested, 1.3% active; inhibition, % at 2.79 µM; recombinant PRMT1, activity-based probe fluorescence polarization;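 active = inhibition above about 21% made by adding two undisclosed values, limit read from the data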
Target sequence (Q99873 whole entry, looked up): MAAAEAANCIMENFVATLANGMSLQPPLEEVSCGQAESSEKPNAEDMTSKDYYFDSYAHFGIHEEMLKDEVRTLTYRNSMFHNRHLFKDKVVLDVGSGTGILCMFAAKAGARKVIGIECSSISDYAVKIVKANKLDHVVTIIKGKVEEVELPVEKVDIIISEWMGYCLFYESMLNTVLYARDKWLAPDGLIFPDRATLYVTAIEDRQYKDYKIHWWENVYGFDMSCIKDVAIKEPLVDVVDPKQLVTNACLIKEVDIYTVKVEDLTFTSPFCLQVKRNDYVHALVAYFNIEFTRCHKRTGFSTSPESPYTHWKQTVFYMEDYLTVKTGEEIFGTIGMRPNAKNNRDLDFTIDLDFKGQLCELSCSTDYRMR
PRMT1 confirm: PRMT1 methyltransferase inhibitors, confirmation, biochemical, fluorescence polarization, triplicate. shares compounds with PRMT1 inh. recombinant His-PRMT1, activity-based probe fluorescence polarization. inhibition, % at 2.79 µM. 3,300 tested, 42% active;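 active = mean inhibition across replicates above the hit cutoff derived for the earlier primary screen, cut at about 22% in these data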
Numbers without * were called inactive; . = no result given.

SMILES | PfG6PD inh | UHRF1 binding | MBD2 inh | PfM18AAP inh | PRMT1 inh | PRMT1 confirm
CCOc1ccc(N2C(=O)CC(Sc3nnnn3-c3ccccc3)C2=O)cc1 (stereo not drawn) | 33.7 | 3.5 | 5.4 | -64.2 | 76.4* | 43.4*
N#CC(Sc1ccccn1)c1ccc(Cl)cc1 (stereo not drawn) | 1.6 | -6.0 | -4.3 | 21.5 | 46.2* | 35.4*
Cc1ccc(NCCC(=O)c2cccc([N+](=O)[O-])c2)c(C)c1 | 8.0 | -0.8 | 1.4 | 0.7 | 36.7* | 40.2*
O=C(CCCCn1cnc2c(=S)nc[nH]c21)Nc1ccc(C(=O)O)cc1 | 44.7 | 2.9 | 2.4 | . | 30.3* | 10.3
O=C(CC[C@H]1O[C@@H](n2ccc(=O)[nH]c2=O)[C@H](O)[C@@H]1O)NCCN1CCOCC1 | . | 1.4 | 2.8 | . | -3.7 | .
S=C(Nc1ccccc1Br)OCCN1CCCC12CCC(c1ccccc1)CC2 (stereo not drawn) | . | -3.2 | 0.6 | . | 34.6* | 31.4*
Cc1nc(SC2CC(=O)N(c3ccccc3)C2=O)nc2c1CCCC2 (stereo not drawn) | -6.8 | -0.5 | 0.4 | 10.2 | 7.5 | .
O=C(NCCNCc1ccccc1)c1ccco1 | 17.6 | 8.8 | -5.0 | . | 28.2* | 8.5
COC(=O)[C@]12C[C@H](CC(=O)NCCc3ccccc3OC)C(=O)N(CCc3ccc(OC)c(OC)c3)C1=C[C@H](C(C)(C)C)O[C@@H]2C | . | -2.5 | -2.5 | . | 1.1 | .
NS(=O)(=O)c1ccc(NC(=S)NCc2ccco2)cc1 | 46.6 | -1.6 | -3.0 | 16.8 | 26.9* | 9.6
O=C(c1ccc([N+](=O)[O-])cc1)N1CCN(C(=O)c2ccco2)CC1 | -8.6 | 2.3 | 2.4 | -2.2 | -1.8 | .
COc1ccc(CC(=O)NCc2n[nH]c(=S)n2-c2ccc(F)cc2)cc1 | 10.0 | -1.5 | 0.3 | 22.7 | -3.7 | .
Cc1ccc(/C=C2/NC(=O)N(Cc3ccc(Br)cc3)C2=O)o1 | 26.7 | -0.1 | 5.2 | 7.2 | 79.9* | 9.6
COc1ccc(CC(=O)N2CCN(C(=O)Cc3ccc(OC)cc3)CC2)cc1 | 7.4 | -1.4 | -1.8 | -1.0 | -3.2 | .
O=C1C2C3C=CC(O3)C2C(=O)N1Cc1ccncc1 (stereo not drawn) | -4.2 | 0.8 | 4.0 | . | 42.8* | -0.1
CCOC(=O)NC(=O)/C(C#N)=N\Nc1cccc(Cl)c1 | -9.2 | 0.2 | 2.1 | 0.4 | -2.6 | .
CCOC(=O)c1c(-c2ccc(C)o2)csc1NC(=O)CN1CCC(C(N)=O)CC1 | 38.8 | 14.6 | 3.7 | -8.2 | 14.4 | .
COC(=O)CCc1nc2ccccc2[nH]c1=O | -1.9 | 0.1 | -1.4 | 1.5 | 1.9 | .
COc1cccc(-c2ccc(CC[C@H]3O[C@H]4CC[C@@H](CO)O[C@H]4C[C@H]3NS(C)(=O)=O)cc2)c1 | . | -0.8 | -0.3 | . | -0.4 | .
Cc1cc2ccccc2n1CCNC(=O)c1ccc(Br)o1 | 35.3 | -2.2 | -2.1 | 5.5 | 27.2* | 1.0
CN1c2ccsc2/C(=N/Nc2ccccc2)CS1(=O)=O | 29.0 | 23.7* | 6.6 | 19.4 | 38.0* | 0.5
COc1ccc(C2OC(=O)c3ccccc3S2)cc1 (stereo not drawn) | -0.6 | 5.2 | 1.4 | -22.9 | 38.2* | 16.7
O=c1c2ccccc2nnn1CSc1nc2ccccc2c(=O)n1CCCO | 16.7 | 2.6 | 0.7 | -6.4 | 25.1* | -0.1
N#Cc1c(-c2ccc(Cl)cc2)cc(-c2ccccc2)nc1SCC(=O)O | -7.8 | 2.0 | -2.8 | -2.0 | -1.5 | .
Cc1ccc(S(=O)(=O)N2CCOCC2)cc1C(=O)NC1CCCC1 | 0.4 | -0.1 | 1.6 | 3.8 | -1.9 | .
SMILES | PfG6PD inh | UHRF1 binding | MBD2 inh | PfM18AAP inh | PRMT1 inh | PRMT1 confirm
Cc1nc2ccc(S(=O)(=O)NC(CC(C)C)C(=O)O)cc2s1 (stereo not drawn) | -0.8 | -0.1 | -6.5 | 24.3 | 35.0* | 3.1
CCc1cc2c(nc1CC)CCCN2C | . | 7.0 | 2.2 | . | 1.6 | .
Cc1ccc(C(=O)NNC(=S)NC(=O)COc2ccccc2)cc1 | -24.6 | -0.8 | -1.3 | 9.1 | 8.3 | .
COc1ccccc1C(=O)NNC(=O)c1nn(Cc2ccccc2)c(=O)c2ccccc12 | -5.8 | 2.8 | -1.9 | 1.8 | -5.0 | .
Cn1c(COc2ccc(Br)cc2)nnc1SC1CCc2ccccc2C1=O (stereo not drawn) | 23.8 | 0.1 | 5.5 | 7.7 | 53.2* | 8.6
Brc1ccc2nc(-c3ccco3)c(Cc3ccccc3)n2c1 | . | 10.5 | 9.5 | . | 42.2* | 14.9
CCOC(=O)[C@]12CCCCC/C=C\1N(CCc1ccc(Cl)cc1)C(=O)[C@H]2CC(=O)N1CCSCC1 | . | 0.7 | 1.7 | . | -2.7 | .
Cc1ccccc1N1C(=O)CC(N2CCC(C(N)=O)CC2)C1=O (stereo not drawn) | -16.7 | 3.2 | 8.9 | -59.9 | 72.7* | -3.5
O=C(O)/C=C/C(=O)c1ccc2c(c1)CCc1ccccc1-2 | 36.3 | 0.2 | 1.0 | . | 56.2* | 72.4*
O=C(Nc1ccc(S(=O)(=O)NC2=NCCCCC2)cc1)c1cccs1 | -9.1 | 3.4 | 3.2 | . | 69.8* | -3.7
COC(=O)c1cc2c(c3c4cc(C)ccc4n(S(=O)(=O)c4cccc(C)c4)c13)C(=O)N(C)C2 | . | 3.7 | 2.2 | . | -4.0 | .
COCCN1Cc2cc(C(=O)OC)c3c(c2C1=O)c1ccccc1n3S(=O)(=O)c1ccc(C)cc1 | . | -1.3 | -4.0 | . | -5.5 | .
COc1ccc(CCNC2CC(=O)N(CCc3ccccc3)C2=O)cc1 (stereo not drawn) | -14.8 | 3.9 | -1.6 | -101.7 | 45.1* | -1.5
Cc1cc(C)c(OCCCCN(C)C)c(Br)c1 | 0.9 | -0.4 | 1.4 | 5.7 | 2.8 | .
Cc1ccccc1N1CCN(C(=S)c2ccc(-c3cccc([N+](=O)[O-])c3)o2)CC1 | 2.5 | -1.4 | -4.4 | 9.9 | 4.0 | .
NC(=O)SCC(=O)Nc1cccc(Cl)c1 | 25.4 | -1.3 | -2.1 | 22.4 | 73.2* | 100.7*
CC(=O)Nc1ccc(SCC(=O)Nc2ccc3c(c2)OCCO3)cc1 | 5.6 | -1.1 | 0.3 | . | 57.6* | 53.6*
NC(=O)C1CCN(C2CC(=O)N(c3cccc(F)c3)C2=O)CC1 (stereo not drawn) | 11.5 | -0.5 | 3.1 | -3.2 | 28.6* | 1.9
COc1ccc(CSc2nnc(SCC(=O)Nc3ccc4c(c3)OCO4)s2)cc1 | . | -1.5 | -5.8 | . | -0.9 | .
CCOc1cc(CNn2cn[nH]c2=S)cc(Cl)c1OCc1ccccc1F | 12.0 | 0.8 | 2.2 | 1.9 | 31.7* | 5.0
COc1ccc(N=Nc2nc3ccc(Br)cc3n2C)cc1 | 19.2 | 0.2 | -3.7 | 1.1 | 132.5* | 6.8
